The values below come from PubChem BioAssay.

Calls of active or inactive are those of the source.

In assay [1] the test system is XIP peptide (Xip251-270) binding. The assay can be described thus: small-molecule binders of XIP peptide, primary screen, biochemical, small-molecule microarray, fluorescence 635/667 nm, 0.1 µg/mL protein (AID 1182). To be noted: fluorescent protein binding, 635 nm, higher = more signal, called active from +8 up or from −8 down.
Assay [2] deals with XIP peptide (Xip251-270). Kind of assay: small-molecule binders of XIP peptide, primary screen, biochemical, small-molecule microarray, fluorescence 635/667 nm, 0.5 µg/mL protein (AID 1183). Particulars: small-molecule microarray binding, fluorescence 635 nm; higher = more signal.
Assay [3] can be described thus: Plasmodium falciparum growth inhibition, primary screen, strain 3D7, DAPI fluorescence, 100 nL (AID 1184).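 Note: parasites grown inside human red blood cells in medium with human serum.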 Particulars: P. falciparum 3D7 growth, 3 d, higher = more signal.
Assay [4] concerns the target Homeobox protein Hox-A13 (Mus musculus) (UniProt Q62424). The assay can be described thus: inhibitors of HoxA13-DNA binding, primary screen, biochemical, fluorescence polarization, labeled oligonucleotide (AID 1185). Particulars: 15 min, higher = more signal, called active from +8 up or from −8 down. In general terms: Fluorescence polarisation rises when a labelled molecule tumbles more slowly, as on binding a larger partner.

Sequence of Homeobox protein Hox-A13 (Mus musculus) (Q62424 whole entry, looked up): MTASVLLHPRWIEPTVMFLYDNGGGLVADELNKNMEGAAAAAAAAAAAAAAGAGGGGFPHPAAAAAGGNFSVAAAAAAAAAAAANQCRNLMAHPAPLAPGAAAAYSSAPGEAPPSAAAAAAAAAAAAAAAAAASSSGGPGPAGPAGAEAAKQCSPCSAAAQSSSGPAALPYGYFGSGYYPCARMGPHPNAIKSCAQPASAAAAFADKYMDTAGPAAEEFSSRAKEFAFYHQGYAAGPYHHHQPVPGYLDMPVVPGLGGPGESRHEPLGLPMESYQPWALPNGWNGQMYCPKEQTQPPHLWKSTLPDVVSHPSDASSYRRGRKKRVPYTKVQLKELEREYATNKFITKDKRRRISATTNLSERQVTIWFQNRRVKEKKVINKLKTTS

For `COc1cccc([C@H]2Oc3ccc(OC)cc3C(=NO[C@H](C)c3cn([C@H](CO)Cc4ccccc4)nn3)[C@@H]2O)c1`, the results for the composite z-score in assay [1] and in assay [2] were -0.0592 (inactive) and 0.733, respectively. Besides, the results for the z-score in assay [3] and in assay [4] were 0.24 and -6.29 (inactive), respectively.

`C=Cc1ccc([C@H]2N[C@H](C(=O)O)CC[C@@H]2C)cc1`: the results for the composite z-score in assay [1] and in assay [2] were -0.132 (inactive) and -0.0045, respectively. The z-score in assay [3] was 2.18; in assay [4], -0.69 (inactive).

In the case of `CCOC(=O)[C@H](CC(C)C)NC(=O)CCC1CC(OC(=O)NCc2cccc3ccccc23)CC2(CCCC(COC(=O)NCCCN3CCCC3=O)O2)O1` (stereo partly drawn), the results for the composite z-score in assay [1] and in assay [2] were -0.0359 (inactive) and 0.524, respectively. In addition, the figures for the z-score in assay [3] and in assay [4] were -1.92 and -4.61 (inactive), respectively.

Consider `COC(=O)[C@H]1[C@@H](O)[C@@]2(O)c3ccccc3O[C@@]2(c2ccccc2)[C@@H]1c1ccccc1`, for which the composite z-score was -0.759 (inactive) in assay [1] and -0.028 in assay [2]. For the same compound, the z-score in assay [3] is -1.87; in assay [4] it was -1.51 (inactive).

For `CC(C)[C@@H](OCc1ccccc1)[C@H](C)C=NOC[C@@H](O)COCc1ccco1`, the composite z-score is -0.0277 (inactive) in assay [1] and -0.273 in assay [2]. The z-score in assay [3] is 1.4; in assay [4] it was -2.74 (inactive).

As for `C#CCCCON=C1C[C@@H](O)[C@@H](O)[C@@H]2[C@@H]3C(=O)N(c4ccc(F)cc4F)C(=O)[C@@H]3CC[C@H]12`, the figures for the composite z-score in assay [1] and in assay [2] were 1.55 (inactive) and 0.683, respectively. The figures for the z-score in assay [3] and in assay [4] were -0.0103 and -0.42 (inactive), respectively.

Regarding `O=C1OCCC=C1C(O)CCc1ccccc1` (stereo not drawn), the composite z-score in assay [1] is 0.321 (inactive); in assay [2] it was 0.716. Moreover, the z-score in assay [3] is -0.542; in assay [4], -0.295 (inactive).

Take `CC(C)=CCCC(C)=CCON=C1C[C@@H](O)[C@@H](O)[C@@H]2[C@@H]3C(=O)N(C[C@@H]4CCCO4)C(=O)[C@@H]3CC[C@H]12`: the composite z-score in assay [1] was 0.243 (inactive); in assay [2] it was 0.378. The z-score in assay [3] was -0.0721; in assay [4], -3.8 (inactive).

Take `O=c1n(Cc2cc3c(cc2Cl)OCO3)c(=O)n2n1CC[C@@H]1C(=NOC[C@@H](O)COCc3ccco3)[C@H]3O[C@H]3[C@@H](O)[C@@H]12`: the composite z-score in assay [1] was -0.45 (inactive); in assay [2] it was 0.108. Further, the z-score was -0.181 in assay [3] and -0.786 (inactive) in assay [4].

For the compound `CCOC(=O)NN=C1C[C@@H](O)[C@@H](O)[C@@H]2[C@@H]3C(=O)N(c4cccc(Oc5ccccc5)c4)C(=O)[C@@H]3CC[C@@H]12`, the composite z-score in assay [1] is 0.187 (inactive); in assay [2], 0.651. Moreover, the z-score in assay [3] was -0.512; in assay [4] it was -4.18 (inactive).

For the compound `CC(C)=NO[C@H](C)c1cn([C@H](CO)Cc2ccccc2)nn1`, the values for the composite z-score in assay [1] and in assay [2] were -0.662 (inactive) and 0.0455, respectively. The z-score is 0.28 in assay [3] and 0.584 (inactive) in assay [4].

Turning to `CO[C@H]1COC(=O)[C@@H](Cc2ccccc2)NC(=O)[C@@H](C)COC(=O)CCC[C@@H]1C`, the composite z-score is 0.0283 (inactive) in assay [1] and 0.171 in assay [2]. The values for the z-score in assay [3] and in assay [4] were -0.0331 and -0.733 (inactive), respectively.

Regarding `CCN1C(=O)[C@H]2[C@H]3[C@H](O)[C@H](O)CC(=NOCC(C)C)[C@@H]3CC[C@H]2C1=O`, the composite z-score in assay [1] was 0.821 (inactive); in assay [2] it was 0.645. Moreover, the z-score in assay [3] was -0.108; in assay [4], -1.62 (inactive).

Consider `CC(CCN1CCCc2nc(C)c(C)cc21)=NO[C@@H](C)c1cc(-c2c(C)cc(C)cc2C)no1`, for which the results for the composite z-score in assay [1] and in assay [2] were 0.268 (inactive) and 0.567, respectively. Also, the z-score is -1.36 in assay [3] and -3.46 (inactive) in assay [4].

Turning to `O=C1C[C@@H](O)[C@@H](O)[C@@H]2[C@@H]3C(=O)N(C[C@@H]4CCCO4)C(=O)[C@@H]3CC[C@@H]12`, the composite z-score in assay [1] is 0.74 (inactive); in assay [2], 0.592. The z-score in assay [3] was -0.223; in assay [4], 0.368 (inactive).

On to `C[C@H]1CC[C@H]2C(=O)OC(CO)CN2[C@@H]1c1ccc(Br)cc1` (stereo partly drawn), for which the composite z-score in assay [1] was 0.201 (inactive); in assay [2], 0.115. Besides, the figures for the z-score in assay [3] and in assay [4] were -0.296 and -0.52 (inactive), respectively.

On to `CO[C@H]1COC(=O)CC=C[C@H](C)[C@@H](OC)COC(=O)[C@@H](C)COC(=O)CC=C[C@@H]1C`, for which the composite z-score in assay [1] was -0.0653 (inactive); in assay [2], -0.396. The values for the z-score in assay [3] and in assay [4] were -0.276 and -1.42 (inactive), respectively.

With `CC(C)CON=C1[C@H]2CCn3c(=O)n(Cc4cc5c(cc4Cl)OCO5)c(=O)n3[C@H]2[C@H](O)[C@@H]2O[C@H]12`, the composite z-score was 0.26 (inactive) in assay [1] and 0.368 in assay [2]. In addition, the z-score was -1.17 in assay [3] and 1.8 (inactive) in assay [4].

As for `COC(=O)CC=C[C@@H](C)[C@@H](C=NO[C@H](C)c1cn([C@H](CO)Cc2ccccc2)nn1)NS(=O)(=O)c1ccc(C)cc1`, the figures for the composite z-score in assay [1] and in assay [2] were -0.418 (inactive) and 0.126, respectively. Further, the results for the z-score in assay [3] and in assay [4] were 0.346 and -6.42 (inactive), respectively.

`CC(C)C[C@H](NC(=O)CCC1CC(OC(=O)NCc2cccc3ccccc23)CC2(CCCC(COC(=O)NCc3ccccc3)O2)O1)C(=O)NCC(c1ccccc1)c1ccccc1` (stereo partly drawn): the results for the composite z-score in assay [1] and in assay [2] were -0.284 (inactive) and 0.673, respectively. Further, the z-score is -1.65 in assay [3] and -6.28 (inactive) in assay [4].

Regarding `C=CC[C@@H]1C=C[C@H](ON=C(C)CCC(=O)OC[C@H]2O[C@H](C#Cc3ccccc3)C=C[C@@H]2Oc2ccc(C)cc2)[C@@H](CO)O1`, the composite z-score is 1.18 (inactive) in assay [1] and 0.437 in assay [2]. In addition, the z-score in assay [3] is 0.37; in assay [4] it was -4.14 (inactive).

As to `CO[C@H]1COC(=O)CC=C[C@H](C)COC(=O)[C@@H](C)NC(=O)CC=C[C@@H]1C`, the composite z-score in assay [1] was 0.0921 (inactive); in assay [2], 0.424. For the same compound, the z-score is -1.19 in assay [3] and -1.07 (inactive) in assay [4].
